± gives the standard deviation of the averaged measurements. Whole data set: some 25,000 sequences, median “ln(normalized median fluorescence intensity)” near 8.6, cut for the highest 2% near 10. The entries come from a sample that favours the highest values as a whole.
Test system: PfAP2-EXP AP2 domain (GST-tagged)
Experiment: gcPBM binding intensity (ln(normalized median fluorescence intensity)); higher = stronger DNA binding
Procedure, shortened: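 Probes on an Agilent 4 × 180k array were primer-extended, double-stranded and 36 bp long, taken from intergenic genomic regions, with negative controls added. GST-tagged P. falciparum DNA-binding domains from E. coli, about 25 μg on average, were applied to the array for 1 h in 1× PBS containing 1% milk, 0.2 mg/ml BSA, 0.5% salmon testes DNA and 0.03% Triton X-100. Binding intensity, obtained after Alexa488 anti-GST antibody detection and a 488 nm scan, is the highest Masliner-normalised natural-log median intensity across replicate spots of either probe orientation.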

Row | Sequence | gcPBM binding intensity (ln)
1 | TATTATATATATGTTGACATATTTGTACACTCCACT [TGCATGCA_negctrl_site200] | 8.79 ± 0.61
2 | TATATATATATATATGCATGCCATATGATATATATA [TGCATGCA_site109] | 10.3 ± 0.27
3 | ATATAAATATAAATATATATGTATAAATATAAATAT [CACACA_negctrl_site247] | 8.25 ± 0.47
4 | TTATAATATAAAAATAAATAAATAAATAAATAAATA [CACACA_negctrl_site1587] | 8.55 ± 0.11
5 | CCCCCCCACAGACACACACACATACATACCACATAT [CACACA_site2306] | 10.3 ± 0.014
6 | TTTGTAACTTCTTTCACACATATATATATATATATA [CACACA_site5603] | 10.3 ± 0.47
7 | AATAAATTATATATCACACATATATATTTATATTTA [CACACA_site5964] | 8.13 ± 0.23
8 | CAAAATATTTAAAAAAGTACTTAAAATAAATTCAAA [XGTACX_site6866] | 8.48 ± 0.38
9 | TAGATAGATTAAAATACATGCATATTATTAAAAAAT [TGCATGCA_site739] | 8.84 ± 0.13
10 | TATACAGACAGACACACACACATATATATATATATA [CACACA_site1734] | 10.1 ± 0.42
11 | TTATTAAATGAAAAATGTACATATAAATGATTATAT [XGTACX_site2788] | 8.51 ± 0.25
12 | TTTTTATTGTTATAGTTATAATATATTATTTGATTA [XGTACX_negctrl_site27] | 8.44 ± 0.4
13 | GTACACATATAGTAATAATTTTATTATATTTTTTTG [CACACA_negctrl_site843] | 8.46 ± 0.3
14 | ATTTGTATATATTAATGTACACACATGCGTATGTTC [XGTACX_site7579] | 8.73 ± 0.41
15 | ATATATATATATATATGTACATATGTATGTGTTTGT [XGTACX_site397] | 9.93 ± 0.42
16 | TATAATGAGGATAATAGTACATATGAATACAAAAAA [XGTACX_site3665] | 8.86 ± 0.45
17 | TTTTTTCTTTTTTTTTGTACATATAATATTTATGTT [XGTACX_site302] | 8.62 ± 0.4
18 | ATATATATATATATATGTACATATTTTTTATTTTAT [XGTACX_site5761] | 10.1 ± 0.5
19 | TATGTATATATATATATATATATATATATATATATA [TGCATGCA_negctrl_site491] | 10.1 ± 0.66
20 | TACATACACGGACACACACACATATATATATATATA [CACACA_site5883] | 10.2 ± 0.36
21 | TCTTTCTTATATTTATATAATTATATTTATTTTATA [GTGCAC_negctrl_site300] | 8.74 ± 0.38
22 | TACACAAGCGGACACACACACATATATATATATATA [CACACA_site4832] | 10.3 ± 0.13
23 | TTTCTTATTTTGGATTGTACGTATATTTTTCATTTT [XGTACX_site224] | 8.93 ± 0.38
24 | TTTTTAATTTTTTGTTGTACATATAATATATTATTA [XGTACX_site4903] | 8.6 ± 0.27
25 | TCGAATATCTTATAGGTGCATCATAAATACATATGT | 8.69 ± 0.28

Row | Sequence | gcPBM binding intensity (ln)
26 | AAAAAAATATATATATATATATATATATATATATAT [TGCATGCA_negctrl_site7] | 10.1 ± 0.26
27 | TTACAACAGAATGGTATTTTTTTATTTTAAAGAAAA [TGCATGCA_negctrl_site230] | 8.04 ± 0.38
28 | AATAAAAATAATATAGTGCATAATATAAGGAAAAAA | 9.07 ± 0.071
29 | TATAATATATATTTGTGTCCACAACATTTTTAATAT [XGTACX_site2089] | 8.56 ± 0.28
30 | GGTATACACAAGTATACACACATATAAATATAAATA [CACACA_site7511] | 8.5 ± 0.45
31 | GTATATATTTTTATTTAATAATTTGTTTATTTATTC [CACACA_negctrl_site647] | 8.56 ± 0.22
32 | TTTTTTTTTTTTGATGCACACACCTGAACGAGTTAA [CACACA_site317] | 8.62 ± 0.32
33 | ATTATATAATAATGCATGCACCTTATTTTCATTTCA [GTGCAC_site9922] | 9.99 ± 0.19
34 | CGTATTATTATATAAACACACAAGGGGGCATGTATA [CACACA_site745] | 9.83 ± 0.042
35 | AAAAAAAAAAAATATACACACACATATATATATATA [CACACA_site9123] | 10 ± 0.45
36 | AACATTATAAGACACACACACACATATATATATATA [CACACA_site8259] | 10.1 ± 0.39
37 | ATTTTTTTCTTTTCTTTTTTCTTTTTTTTTTTTGGT [CACACA_negctrl_site1146] | 8.35 ± 0.61
38 | ACAACATATGTTATCACACACATATAAATATAAATA [CACACA_site7038] | 8.41 ± 0.54
39 | TTTATAATTTATATCACACATATATCTGTAATAAAT [CACACA_site5048] | 8.24 ± 0.44
40 | TCTATTAATGAATATACACACATTATATATATATAT [CACACA_site5410] | 10 ± 0.49
41 | TCGAACATTAACATAACACACATATAGATTTATATA [CACACA_site7380] | 8.29 ± 0.42
42 | TTTATTTTGACAGATTGTACACTTTATACATGTTTT [XGTACX_site2356] | 8.8 ± 0.44
43 | CGCAAAACAATGATACGTACATATATATATATATAT [XGTACX_site5883] | 10.3 ± 0.33
44 | CATAATATATATTGAGCATGCTACTATTGTTAGAAA [TGCATGCA_site740] | 9 ± 0.31
45 | TTGGTATAAAATTATAGTACATAAGGTAAATATAAA [XGTACX_site4698] | 8.56 ± 0.33
46 | ATTTTGATAACCGTACGTACATATATATATATATAT [XGTACX_site6605] | 10.3 ± 0.35
47 | TATATACTTTATAAATGTACATATAATGTATTATTT [XGTACX_site7313] | 8.34 ± 0.42
48 | TCGGGAGGGGGGAAGCGTACATATATAAAATTATTA [XGTACX_site4683] | 10.4
49 | TATTTATTCTCCAACACACACACATATATATATATA [CACACA_site2894] | 10.1 ± 0.43
